Some test systems named below: DU-145 prostate; K-562 leukemia; MALME-3M melanoma; MDA-MB-231 breast; RXF 393 renal; SF-268 CNS; SF-295 CNS; SF-539 CNS; UACC-257 melanoma; M14 melanoma; HCT-15 colon; HT29 colon; SNB-75 CNS; SNB-19 CNS; U251 CNS; PC-3 prostate; SK-MEL-5 melanoma; UACC-62 melanoma; LOX IMVI melanoma; SK-MEL-28 melanoma.
Assay in all cases: NCI-60 one-dose screen, 48 h (100 = growth as untreated, 0 = no growth, -100 = all killed)
Common to all, as to details: 10 µM unless noted

Data on seven compounds can be found in PubChem BioAssay (NCI).

This is part of a sample that, as a whole, favours compounds with a hit. Of some 83,000 tested, about 20% had one in any assay.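 Negative percent growth values reflect cell death: -40 means 40% of the cells present at the start died, and -100 means all died.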 Unmarked numbers belong to inactive results. Calls of active or inactive are those of the source. How the source made its calls: active means growth percent below 10; inactive means the rest.

With `CC(=O)Nc1ccc(S(=O)(=O)Nc2ccc(-c3ccc4c(c3)NC(=O)/C4=C\c3ccc[nH]3)cc2)cc1`, the growth was 93.4% with DU-145 prostate; 64.8% in the test on K-562 leukemia; 92.5% in the test on MALME-3M melanoma; 88.7% in the test on MDA-MB-231 breast; 107% in the test with RXF 393 renal; 112% in the test with SF-268 CNS. The growth in the test with SF-295 CNS was 94.9%; in the test on SF-539 CNS it was 84%; with UACC-257 melanoma, 102%; in the test with M14 melanoma, 100%; in the test with HCT-15 colon it was 98.3%; in the test on HT29 colon it was 118%. Further, the growth was 108% in the test on SNB-75 CNS; 73% with SNB-19 CNS; 89.2% in the test on U251 CNS; 91.4% with PC-3 prostate; 92.6% in the test with SK-MEL-5 melanoma; 68.7% in the test with UACC-62 melanoma. The growth in the test with LOX IMVI melanoma is 85.2%; with SK-MEL-28 melanoma it was 83.6%.
As for `COc1cc(/C=N/NC(=O)c2ccc(OCc3nc4ccc(C)cc4[nH]3)cc2)cc(OC)c1OC`, the growth with DU-145 prostate was 62.2%; with K-562 leukemia it was 17.7%; with MALME-3M melanoma, 4.8% (active); with MDA-MB-231 breast it was 87.8%; with RXF 393 renal it was 39.6%; in the test with SF-268 CNS, 78.7%. Besides, the growth was 40.4% with SF-295 CNS; 49.2% with SF-539 CNS; 11.3% with UACC-257 melanoma; 33% in the test on M14 melanoma; 38.9% in the test on HCT-15 colon; 18.9% with HT29 colon. For the same compound, the growth in the test on SNB-75 CNS was 135%; with SNB-19 CNS it was 66.2%; in the test on U251 CNS, 29%; with PC-3 prostate, 49.7%; in the test on SK-MEL-5 melanoma, 18.3%; with UACC-62 melanoma, 29.9%. In addition, the growth in the test with LOX IMVI melanoma is 40.4%; in the test on SK-MEL-28 melanoma, 39.4%.
`CCN1CCN(Cc2ccc(C(=O)Nc3cccc(Nc4ccc5c(OC)cccc5n4)c3)cc2C(F)(F)F)CC1`: the growth with DU-145 prostate was -57.9% (active); in the test with K-562 leukemia it was 0.423% (active); in the test on MALME-3M melanoma it was -94.8% (active); in the test on MDA-MB-231 breast it was -94% (active); with RXF 393 renal, -93.3% (active); with SF-268 CNS, -19.1% (active). The growth in the test with SF-295 CNS was -95.3% (active); in the test on SF-539 CNS, -100% (active); with UACC-257 melanoma it was -82.8% (active); in the test on M14 melanoma it was -74.8% (active); in the test on HCT-15 colon, -83.3% (active); with HT29 colon it was -67.6% (active). Besides, the growth in the test with SNB-75 CNS is -89.7% (active); in the test with SNB-19 CNS, -99.7% (active); with U251 CNS it was -80.9% (active); in the test on PC-3 prostate, -38.6% (active); with SK-MEL-5 melanoma, -99.2% (active); in the test with UACC-62 melanoma it was -95.1% (active). The growth in the test on LOX IMVI melanoma is -92.1% (active); in the test on SK-MEL-28 melanoma, -100% (active).
On to `N#Cc1ccc(C(=O)CSc2nc3c(c(Nc4ccc(S(N)(=O)=O)cc4)n2)CCC3)cc1`, for which the growth in the test on DU-145 prostate is 51.1%; in the test with K-562 leukemia it was 55.2%; with MALME-3M melanoma, 48.8%; with MDA-MB-231 breast it was -14.3% (active); in the test on RXF 393 renal, -18.1% (active); in the test with SF-268 CNS, 38.3%. The growth with SF-295 CNS was 80.4%; in the test with SF-539 CNS, 16.2%; with UACC-257 melanoma, 102%; in the test on M14 melanoma, 78.1%; in the test on HCT-15 colon, 49.9%; with HT29 colon, 55.8%. Further, the growth in the test on SNB-75 CNS was 8.38% (active); in the test on SNB-19 CNS it was -13.3% (active); in the test with U251 CNS, -85.2% (active); in the test on PC-3 prostate it was 65.3%; with SK-MEL-5 melanoma, 71.9%; in the test with UACC-62 melanoma it was 83.1%. Further, the growth in the test with LOX IMVI melanoma was 1.66% (active); in the test on SK-MEL-28 melanoma, 48.5%.
On to `COc1ccc(SC2c3cc(OC)ccc3Oc3nc(N)c(C#N)c(N)c32)cc1` (stereo not given), for which the growth with DU-145 prostate is 99.1%; in the test on K-562 leukemia it was 65.7%; with MALME-3M melanoma, 91.3%; in the test on MDA-MB-231 breast, 82.1%; with RXF 393 renal, 62%; in the test on SF-268 CNS, 78.8%. The growth was 55.2% in the test with SF-295 CNS; 78% in the test with SF-539 CNS; 120% with UACC-257 melanoma; 79.7% with M14 melanoma; 80.5% in the test with HCT-15 colon; 97.4% with HT29 colon. Besides, the growth in the test on SNB-75 CNS was 49.6%; with SNB-19 CNS, 71.7%; in the test with U251 CNS, 65.3%; with PC-3 prostate it was 42.4%; in the test with SK-MEL-5 melanoma, 60.4%; in the test on UACC-62 melanoma it was 65.5%. Further, the growth was 5.16% (active) with LOX IMVI melanoma and 111% in the test on SK-MEL-28 melanoma.
For `CN(C)c1nc(NCCNS(=O)(=O)c2ccc(C(=O)/C=C/c3ccc(F)cc3)cc2)nc(N2CCOCC2)n1`, the growth in the test with DU-145 prostate is 33.3%; in the test on K-562 leukemia, 0.84% (active); in the test on MALME-3M melanoma it was 84.8%; in the test on MDA-MB-231 breast, 36.4%; in the test with RXF 393 renal it was 76.6%; with SF-268 CNS, 73%. Moreover, the growth in the test on SF-295 CNS was 79.2%; in the test with SF-539 CNS, 12.2%; with UACC-257 melanoma, 70.1%; with M14 melanoma, 12.7%; with HCT-15 colon, -29.8% (active); in the test with HT29 colon it was -79.7% (active). In addition, the growth with SNB-75 CNS was 58.5%; in the test on SNB-19 CNS it was 67.9%; in the test with U251 CNS it was -86.1% (active); with PC-3 prostate, 49.2%; in the test on SK-MEL-5 melanoma, 66.1%; in the test with UACC-62 melanoma, 55.2%. The growth was -97.6% (active) in the test with LOX IMVI melanoma and 97.2% with SK-MEL-28 melanoma.
As to `COC(=O)c1c(C(=O)OC)c2ccc3c4ccccc4ccc3n2c1C(=O)C(C)Br` (stereo not given), the growth in the test on DU-145 prostate is 71.7%; with K-562 leukemia, 4.34% (active); with MALME-3M melanoma it was 37.9%; with MDA-MB-231 breast, 33.1%; in the test with RXF 393 renal, 32.8%; with SF-268 CNS it was 69.3%. For the same compound, the growth with SF-295 CNS was 78%; in the test with SF-539 CNS, 17.2%; with UACC-257 melanoma it was 57%; in the test with M14 melanoma, 46.5%; with HCT-15 colon, 9.95% (active); in the test on HT29 colon, 24%. Besides, the growth was 94.3% in the test with SNB-75 CNS; 52.1% in the test on SNB-19 CNS; 23.9% in the test with U251 CNS; 47.1% in the test on PC-3 prostate; 24.4% in the test with SK-MEL-5 melanoma; 33.5% in the test with UACC-62 melanoma. Also, the growth in the test on LOX IMVI melanoma was -5.75% (active); in the test on SK-MEL-28 melanoma, 65.4%.
